Results taken from PubChem BioAssay AID1851 (National Center for Advancing Translational Sciences (NCATS), 2009).
Where “and” joins values, the source holds several entries; their conditions need not be identical. Equal values may be shown once. Out of some 16,000 compounds screened, about 5,700 (36%) were called active. About 24% were inconclusive and are not listed. The list shows a part of the results. Unmarked numbers belong to inactive results. The call rests on the fitted dose curve; in most records, active means well fitted curve in the direction sought with a large enough effect; inconclusive means small, poorly fitted or top-dose-only effect, or effect the other way; inactive means no such curve, though single readings can be large or run the other way. Peptide text beside a SMILES is read from it. * marks the point of attachment. PhAc = O=C(Cc1ccccc1)*; OBn = c1ccc(CO*)cc1

Biological target: Cytochrome P450 1A2 (Homo sapiens) (UniProt P05177)
Assay: Cytochrome panel assay with activity outcomes
Conditions: recombinant CYP, pro-luciferin dealkylation, luminescence, p450-cyp1a2; series mostly up to 57.1 µM; activity, negative = inhibition: at the top concentration
On the % scale 0 is the no-effect control and ±100 the full control effect.

Sequence of Cytochrome P450 1A2 (Homo sapiens) (P05177 whole entry, looked up): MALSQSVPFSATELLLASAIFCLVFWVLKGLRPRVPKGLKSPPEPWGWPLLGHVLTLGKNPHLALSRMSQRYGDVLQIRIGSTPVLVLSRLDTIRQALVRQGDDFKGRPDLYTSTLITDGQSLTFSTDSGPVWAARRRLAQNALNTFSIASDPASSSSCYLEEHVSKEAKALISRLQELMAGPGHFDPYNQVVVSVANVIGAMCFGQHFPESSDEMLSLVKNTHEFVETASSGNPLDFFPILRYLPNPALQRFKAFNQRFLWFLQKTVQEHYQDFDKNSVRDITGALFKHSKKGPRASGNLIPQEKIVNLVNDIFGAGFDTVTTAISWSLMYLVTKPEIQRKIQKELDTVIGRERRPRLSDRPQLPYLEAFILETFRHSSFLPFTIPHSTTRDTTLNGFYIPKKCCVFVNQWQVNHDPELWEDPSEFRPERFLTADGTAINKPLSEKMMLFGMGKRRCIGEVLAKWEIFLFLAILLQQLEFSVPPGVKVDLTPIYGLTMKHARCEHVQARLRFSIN

SMILES | activity, negative = inhibition | AC50
COc1ccccc1CCn1c(=O)c(-c2cccs2)nc2cncnc21 | – | 2000 nM (active)
Cc1ccc(N(CCC#N)C(=O)CSc2ccc3c(c2)OCCO3)cc1 | – | 2000 nM (active)
Cc1cccc(-n2nc([N+](=O)[O-])c(=NCc3cccnc3)n2O)c1 | – | 2000 nM (active)
CCOC(=O)N/N=C1/C[C@@H](O)[C@@H](O)[C@@H]2[C@@H]3C(=O)N(Cc4ccccc4)C(=O)[C@H]3CC[C@@H]12 | -3.55% [at 11.4 µM] | –
COc1ccc(C2C(C#N)=C(N)Oc3n[nH]c(C)c32)cc1CN1CCN(c2ccc(F)cc2)CC1 (stereo not given) | -23.9% | –
CN(C)CC(O)COc1ccc(C(C)(C)c2ccc(OCC(O)CN(C)C)cc2)cc1 (stereo not given) | -5.06% | –
Cc1cccc(CNc2cc(-c3ccccc3CN(C)C)ncn2)c1 | – | 25100 nM (active)
O=C(N/N=C/C=C/c1ccc([N+](=O)[O-])cc1)c1cccs1 | -16.7% | –
N#Cc1c(-c2ccccc2)no[n+]1[O-] | – | 398 nM (active)
CC(C)CN1CCCC2(CCN(C(=O)c3cccn3C)CC2)C1 | 12.9% | –
CCCS(=O)(=O)N1CCCC(C(=O)NCCCOC(C)C)C1 (stereo not given) | 15.7% | –
COC(=O)Nc1ccc2[nH]cc(CCNC(C)=O)c2c1 | – | 316 nM (active)
CC(C)CN1CCC2(CC1)CCN(C(=O)c1cccc(F)c1)CC2 | 0.754% | –
Cn1c(=O)c2[nH]c(-c3ccccc3)nc2n(C)c1=O | – | 2000 nM (active)
C[N+](C)(C)CCO | -2.79% | –
Cc1ccc(OCCCOc2cccc3cccnc23)cc1C | – | 2820 nM (active)
Cc1c(C(=O)N/N=C/c2ccccc2)sc(=S)n1C | – | 891 nM (active)
C=CC[C@@H]1C=C[C@@H](O/N=C\c2ccc(C(=O)N3[C@H](c4ccc(C)cc4)[C@@H](C)CC[C@H]3C(=O)OC)cc2)[C@@H](CO)O1 | -12.6% [at 11.4 µM] | –
c1ccc2sc(SCCSc3nc4ccccc4s3)nc2c1 | – | 794 nM (active)
CCOC(=O)C1=C(N)n2c(s/c(=C\c3ccco3)c2=O)=C(C(=O)OCC)C1c1ccco1 (stereo not given) | -56% | –

SMILES | activity, negative = inhibition | AC50
C=CCNC(=S)N/N=C/c1ccc(-c2cc(Cl)ccc2Cl)o1 | – | 112 nM (active)
O=C1[C@@H]2C=CC=CC2=NC(=S)N1CCN1CCC(=C(c2ccc(F)cc2)c2ccc(F)cc2)CC1 | -5.13% | –
Cc1cccc(C(=O)O/N=C(\N)c2cccc([N+](=O)[O-])c2)c1 | – | 2510 nM (active)
Cc1cc(C)c(O)c(Cc2cccc(Cc3cc(C)cc(C)c3O)c2O)c1 | -14.7% [at 2.29 µM] | –
N=C(N)SCCc1ccc(CCSC(=N)N)cc1 | -3.85% | –
Cc1cc2c(nc1C)CCCCN2C[C@H](C)O/N=C\[C@@H](C)[C@H](OCc1ccccc1)C(C)C | -17.4% [at 11.4 µM] | –
C/C(=N\NC(=S)Nc1ccc(F)cc1)C1CC1 | – | 1780 nM (active)
Cc1ccc(NC(=O)C2CCN(S(=O)(=O)c3c(C)n[nH]c3C)CC2)nc1 | – | inactive
O=C(O)Cc1cc2ccccc2nc1C(=O)O | -19.6% | –
CC(C)(C)C(=O)N(CCN(C(=O)C(C)(C)C)c1ccccc1)c1ccccc1 | -6.47% | –
O=C(Oc1ccccc1)N1CCC2(CC1)CCN(c1ccncc1)CC2 | -10.5% | –
Clc1cccc2c1CN(C1=NCCN1)C2 | – | 398 nM (active)
CN(C)C(=O)c1ccc(-c2cncnc2NCCc2cnc[nH]2)cc1 | – | 12600 nM (active)
O=C1CC(c2ccc3c(c2)OCO3)CN1 (stereo not given) | – | 12600 nM (active)
C[C@H]1C[C@H]2[C@H]3CCC4=CC(=O)C=C[C@@]4(C)[C@]3(F)[C@H](O)C[C@]2(C)[C@@]1(O)C(=O)COP(=O)(O)O | 2.48% [at 11.4 µM] | –
CN(C)[C@H]1C(=O)C(C(=O)NCN2CCCC2)=C(O)[C@]2(O)C(=O)C3=C(O)c4c(O)cccc4[C@](C)(O)[C@H]3C[C@H]12 | -17.5% [at 11.4 µM] | –
Cc1ccc(/C=C/C2=Cc3c(sc(NC(=O)CSc4n[nH]c(N)n4)c3C#N)C(C)(C)C2)o1 | -29.2% | –
Cc1cc(SC(C)C(=O)Nc2c(C)n(C)n(-c3ccccc3)c2=O)nc2ccccc12 (stereo not given) | – | 1000 nM (active)
O=C(CNC(=O)Cc1ccccc1)NCC(=O)OCc1ccccc1 (PhAc-Gly-Gly-OBn) | -4.78% | –
C#CCCCO/N=C1/C[C@@H](O)[C@@H](O)[C@@H]2[C@@H]3C(=O)N(CC)C(=O)[C@H]3CC[C@@H]12 | -3.56% [at 11.4 µM] | –

SMILES | activity, negative = inhibition | AC50
CCNc1ncc2nc(-c3cccs3)c(=O)n(C[C@H]3CCCO3)c2n1 | – | 2510 nM (active)
CCOc1ccc(OCc2ccc(C(=O)NCc3cccnc3)o2)cc1 | – | 8910 nM (active)
S=C(S)N1CCCC1 | – | 12600 nM (active)
COCn1c2ccccc2c2nnc(C(C)=O)nc21 | -3.08% [at 11.4 µM] and -1.56% [at 11.4 µM] | –
Cn1ncc([N+](=O)[O-])c1C(=O)Nc1ccc2c(c1)OCCO2 | – | 1260 nM (active)
O=S(=O)(c1ccccc1)N1CCC2(CC1)CN(Cc1nccs1)C2 | 6.2% | –
COc1ccc(NC(=O)N2CCCC2C(=O)Nc2ccccc2)cc1 (stereo not given) | -29.6% | –
Cc1cccn2c(/C=N/OCc3ccc(F)cc3)c(-c3ccc(Cl)cc3)nc12 | – | 2000 nM (active)
Cc1cnc(CNc2ncnc3ccc(-c4ccccc4C)cc23)cn1 | – | 6310 nM (active)
O=C(/C=C/c1ccc(Cl)cc1)NCCSc1ccccc1 | – | 1580 nM (active)
CC(=O)OC[C@@H]1O[C@@H](O/N=C2/C[C@@H](O)[C@@H](O)[C@@H]3[C@@H]4C(=O)N([C@@H](C)c5ccccc5)C(=O)[C@H]4CC[C@H]23)[C@H](OC(C)=O)[C@H](OC(C)=O)[C@@H]1OC(C)=O | 3.02% [at 11.4 µM] | –
CCN(CC)C(=O)C1CCN(S(=O)(=O)c2ccc3oc4ccccc4c3c2)CC1 | -25.6% | –
Cc1nc(N/N=C/c2ccccc2)nc(N(C)c2ccccc2)c1[N+](=O)[O-] | – | 1580 nM (active)
Cc1ccc2c(c1)N(CCC(=O)NCC1CCCO1)C(=O)CO2 (stereo not given) | -29.1% | –
CCOC(=O)C1(S(=O)(=O)c2ccccc2)CCN(Cc2ccccc2)CC1 | -10.4% | –
CN(CC(=O)O)Cc1oc(CO)cc(=O)c1O | -18.3% [at 11.4 µM] | –
CCOc1ccc(C(=O)O)cc1OC | -16.3% | –
Cc1nc2cnc(N(C)C)nc2n(Cc2cccs2)c1=O | – | 1260 nM (active)
COc1ccc(NC(=O)N2CC3(CCN(C(=O)c4c(C)noc4C)CC3)C2)cc1 | 7.88% | –
Oc1ccccc1C(Sc1nc2ccccc2s1)Sc1nc2ccccc2s1 | – | 1260 nM (active)
